Screens: PubChem, National Center for Advancing Translational Sciences (NCATS)
HCV inh = HCV inhibition; Huh7.5.1 HCVcc-Cre infection, luciferase reporter, 44 h; Potency, µM (doses to about 41.8 µM), for the others: top-dose activity change, negative = inhibition, actives largely listed as inhibitors; hit rate 3.4% among 340,000; AID 651820; active = well fitted inhibition curve with a large enough effect; inconclusive = small, poorly fitted or top-dose-only effect, or another doubt; inactive = no such curve, though single readings can be large or run the other way; note: potency is the fitted concentration of half-maximal effect
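Cells seeded at 1,000/well and cultured 4 h, then compounds added followed by HCVcc-Cre virus (~0.5 moi). After 44 h further culture, luciferase substrate was added, plates held 15 min at room temperature, and luminescence read for 15 sec.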
HCMV inh = blocks human cytomegalovirus replication; AID 1259415; activity change, negative = inhibition, % at 57.5 µM; hit rate 4.5% among 410,000; HFF cells, HCMV-luciferase reporter, 72 h; active compounds read low; in the data active = activity change below about -60%; inconclusive = no clear call, values can overlap the other calls; inactive = above about -39%
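Human foreskin fibroblasts infected with luciferase-reporter HCMV at MOI 1 PFU/cell, compounds at two doses. Luciferase measured 72 h post infection; normalized to buffer-only basal and Salinomycin (10uM) controls.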
Vaccinia mCherry = inhibitors of vaccinia virus infection (mCherry reporter signal) | Vaccinia virus mCherry reporter infection, fluorescence | Potency, µM (top dose mostly 36.5 µM), without a hit: at the highest dose activity change, negative = inhibition, most hits filed as inhibitors | hit rate 0.63% among 310,000 | AID 720579; calls by dose curve; tested in A549 cells; note: potency is the fitted concentration of half-maximal effect; nearly all actives have a fitted effect of over 35% in size
FMDV inh = antivirals against foot and mouth disease virus. FMDV antiviral cell-based qHTS. Potency, µM (series often up to 57.9 µM), for the others: at the top dose activity change, negative = inhibition, usual class: inhibitors. hit rate 1.2% among 410,000; calls by dose curve; tested in HEK293T cells; note: read-out not given here; potency is the fitted concentration of half-maximal effect; nearly all actives have a fitted effect of over 45% in size
VACV Venus inh = inhibitors of vaccinia virus (Venus reporter) | Vaccinia virus Venus reporter expression, fluorescence | Potency, µM (highest dose often 36.5 µM), for the others: at the highest dose activity change, negative = inhibition, most hits filed as inhibitors | hit rate 0.46% among 330,000 | AID 720580; calls by dose curve; tested in A549 cells; note: potency is the fitted concentration of half-maximal effect; nearly all actives have a fitted effect of over 30% in size
Starred values were filed as active, the others as inactive; ! = a repeat was not active. Only some compounds are listed: those with a hit (about 7.3% of all), similar ones and a draw of the others. % is set by controls: 0 for no effect and ±100 for the full control effect.

Cc1ccc(N(CC(=O)NCCc2ccccc2)S(=O)(=O)c2c(C)noc2C)cc1 was read as HCV inh 0.7%, HCMV inh -9.4, Vaccinia mCherry -3.1% and VACV Venus inh -11.3%.
Screening COc1ccc(Cn2cnc3cnc(Nc4ccc(C(=O)N(C)C)cc4)cc32)cc1OC returned HCMV inh 1.7.
For CC1CCCCC1NC(=O)CC1Oc2ccccc2NC1=O (stereo unspecified) the results were HCV inh 4.4%, HCMV inh -66.3*, Vaccinia mCherry 6.6%, FMDV inh -23.7% and VACV Venus inh -1.3%.
Screening COc1ccc(-n2c(=O)c3c4c(sc3n(Cc3ccc(F)cc3)c2=O)CCCC4)c(OC)c1 returned HCMV inh -8.7, Vaccinia mCherry -10.2%, FMDV inh -27.3% and VACV Venus inh -8.5%.
Screening COc1ccc(C(C)(O)c2nc(-c3ccccc3OC)cs2)cc1 (stereo unspecified) returned HCMV inh -1.3, Vaccinia mCherry -15.2%, FMDV inh -17.0% and VACV Venus inh -19.4%.
Screening CC(NC(=O)C1CC12CCC2)c1ccccc1 (stereo unspecified) returned HCV inh 5.5%, HCMV inh -61.0*, Vaccinia mCherry inactive, FMDV inh 9.3% and VACV Venus inh -0.1%.
COc1cc(/C=C(\C#N)C(=O)NCc2ccccc2)ccc1OCc1ccc(C(=O)O)cc1 was read as HCV inh -3.5%, HCMV inh -35.3, Vaccinia mCherry -2.9%, FMDV inh -11.9% and VACV Venus inh 0.5%.
CCN1CCN(c2c(/C=C3\SC(=S)N(Cc4ccco4)C3=O)c(C)c(C#N)c(=O)n2C)CC1 was read as HCV inh 2.24µM*, HCMV inh -72.9*, Vaccinia mCherry inactive, FMDV inh -17.4% and VACV Venus inh 35.6%.
`O=C(Cc1c[nH]c2ccccc12)N[C@@H](Cc1c[nH]c2ccccc12)C(=O)O` gave HCV inh 10.4%, HCMV inh 20.8, Vaccinia mCherry inactive, FMDV inh 1.2% and VACV Venus inh -10.7%.
`CCCCN(CC)C(=O)c1ccc2c(c1)NC(=O)c1ccccc1S2` gave HCMV inh -3.7, Vaccinia mCherry -4.8%, FMDV inh -23.1% and VACV Venus inh 0.4%.
`Cn1c(N2CCN(C(=O)C34CC5CC(CC(C5)C3)C4)CC2)nc2ccccc21` gave HCV inh 0.1%.
COc1ccccc1CNc1nc(Nc2ccc(C)cc2C)c2sccc2n1 was read as HCMV inh -76.1*, Vaccinia mCherry -11.6%, FMDV inh inconclusive and VACV Venus inh -8.8%.
Screening CCc1ccc2c(c1)c(=O)c(C(=O)c1ccc(C)cc1)cn2CC(=O)Nc1ccc2c(c1)OCCO2 returned HCMV inh -13.1, Vaccinia mCherry -9.1%, FMDV inh -12.3% and VACV Venus inh -8.7%.
For Cc1cc(C)c2c(CC(=O)Nc3ccc(S(=O)(=O)N4CCCC(C)C4)cc3)coc2c1 (stereo unspecified) the results were HCMV inh -5.8, Vaccinia mCherry -12.6%, FMDV inh -17.4% and VACV Venus inh -10.6%.
Screening Cc1ccc(Nc2nc3ccccc3[nH]2)nc1 returned HCV inh inconclusive, HCMV inh -76.6*, Vaccinia mCherry inconclusive, FMDV inh inconclusive and VACV Venus inh inconclusive.
Screening COc1cc2c(cc1NC(=O)c1cccc(Br)c1)CCCC2 returned HCV inh 7.08µM*, HCMV inh -34.1, Vaccinia mCherry -2.2%, FMDV inh -6.8% and VACV Venus inh -23.8%.
For Cc1ccc(NC(=O)c2cc(-c3cccs3)nc3ccccc23)c(C)c1 the results were HCMV inh 7.3, Vaccinia mCherry -11.2%, FMDV inh inconclusive and VACV Venus inh -1.8%.
`Cc1nc(N2CCCC2)c2c(C(=O)N3CCN(c4cccc(C)c4C)CC3)c(C)oc2n1` gave HCMV inh 22.8, Vaccinia mCherry -4.5%, FMDV inh -27.9% and VACV Venus inh -20.6%.
For CC(OC(=O)C1CC(=O)N(Cc2ccco2)C1)C(=O)Nc1cccc(C#N)c1 (stereo unspecified) the results were HCV inh -7.8%, HCMV inh -20.7, Vaccinia mCherry inactive, FMDV inh 1.7% and VACV Venus inh -8.6%.
For COc1cc(=O)n2c(c1C(=O)N(C)Cc1nonc1C)CCN(Cc1ccsc1)CC2 the results were Vaccinia mCherry -16.6%, FMDV inh 4.2% and VACV Venus inh 4.8%.
`CCOc1ccc(Nc2cc(C)nc(-n3nc(C)cc3C)n2)cc1` gave HCV inh inconclusive, HCMV inh -84.2*, Vaccinia mCherry inconclusive, FMDV inh 20µM* and VACV Venus inh 15.8µM*.
`COc1ccc(OCCSc2nc(C)nc3ccccc23)cc1` gave HCV inh inconclusive, HCMV inh -64.6*, Vaccinia mCherry -10.5%, FMDV inh inconclusive and VACV Venus inh -15.8%.
Cc1cc(C)n(C(=O)/C(C#N)=N/Nc2cc(Cl)cc(Cl)c2)n1 was read as HCV inh 10µM*, Vaccinia mCherry inconclusive, FMDV inh inconclusive and VACV Venus inh inconclusive.
`COc1ccc(NC(=O)c2cc3c(-c4ccc(OC)c(OC)c4)nn(C)c3s2)cc1OC` gave HCV inh inconclusive, HCMV inh -96.6* and FMDV inh -24.6%.
Screening Cc1csc(SCC(=O)Nc2cccc3nsnc23)n1 returned HCV inh -55.9%, HCMV inh -74.7*, FMDV inh -8.9% and VACV Venus inh inconclusive.
`C=CCNC(=S)Nc1cc(C)ccn1` gave HCV inh -9.0%, HCMV inh -83.4*, Vaccinia mCherry -17.7%, FMDV inh -7.0% and VACV Venus inh -9.6%.
COc1cccc(C(=O)NCCS(=O)(=O)NCc2ccco2)c1 was read as HCV inh -1.3%, HCMV inh -68.1*, Vaccinia mCherry -19.9%, FMDV inh 7.7% and VACV Venus inh 2.8%.
For CCSc1cc(C)nc2c(-c3ccccc3)cnn12 the results were HCV inh 10µM*, HCMV inh 220.8 and FMDV inh 47.8%.
Screening COc1ccc(NC(=S)Nc2ccccn2)c(OC)c1 returned HCV inh 11.2µM*, HCMV inh -7.1, Vaccinia mCherry -5.4%, FMDV inh 68.1% and VACV Venus inh -23.6%.
Screening CCC(C)Sc1cc(-c2nc3ccc(C)cn3c2NCc2ccccc2)ccc1OC (stereo unspecified) returned HCV inh 10µM*, HCMV inh -76.7*, Vaccinia mCherry 10µM*, FMDV inh 15.8µM* and VACV Venus inh inconclusive.
COc1ccc(NC(=O)N2CCN(S(=O)(=O)c3ccc4c(ccn4C)c3)CC2)cc1OC was read as HCMV inh 15.9, Vaccinia mCherry inactive, FMDV inh -12.7% and VACV Venus inh -12.7%.
